In PubChem BioAssay (Tox21):
Records with an inconclusive call do not appear. Activity calls are given as the source filed them. Unless noted, the call rests on the fitted dose curve; in most records, active means well fitted curve in the direction sought with a large enough effect in the repeat runs; inconclusive means weak or mixed curves; inactive means flat fitted curve, though single readings scatter.

Tests used:
[1] = qHTS assay to test for compound auto fluorescence at 535 nm (green) in HEK293 cells (AID 720680)
[2] = qHTS assay to test for compound auto fluorescence at 460 nm (blue) in HEK293 cell free culture (AID 720681)
Procedure, shortened: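 Blue fluorescence (Ex 405/Em 460 nm, triamterene-equivalent) was read immediately after pin transfer of compound or DMSO into medium (DMEM, 10% FBS) without cells.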

[3] = qHTS assay to test for compound auto fluorescence at 535 nm (green) in HEK293 cell free culture (AID 720682)
Procedure, shortened: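 Steps: dispense DMEM/10% FBS into empty wells; pin in compound or DMSO; measure fluorescence at 485/535 nm. Values are fluorescein equivalents.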

[4] = qHTS assay to test for compound auto fluorescence at 590 nm (red) in HEK293 cell free culture (AID 720683)
Procedure, shortened: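 Red-channel autofluorescence of compounds in culture medium (DMEM, 10% FBS), no cells, measured at 540/590 nm. Rose Bengal sodium is the reference fluorophore for equivalence.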

[5] = qHTS assay to test for compound auto fluorescence at 590 nm (red) in HepG2 cell free culture (AID 720684)
Procedure, shortened: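 Plate contents were MEM with 10% FBS plus test compound or DMSO, no cells. Fluorescence was recorded with 540 nm excitation and 590 nm emission.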

[6] = qHTS assay to test for compound auto fluorescence at 460 nm (blue) in HepG2 cell free culture (AID 720685)
Procedure, shortened: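 Compound (23 nL) or DMSO pinned into cell-free MEM with 10% FBS; blue fluorescence read at 405/460 nm excitation/emission, expressed as auto-fluorescence equivalency to triamterene.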

[7] = qHTS assay to test for compound auto fluorescence at 535 nm (green) in HepG2 cell free culture (AID 720686)
[8] = qHTS assay to test for compound auto fluorescence at 460 nm (blue) in HepG2 cells (AID 720687)
Procedure, shortened: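 Blue-channel autofluorescence (Ex/Em 405/460 nm, triamterene-equivalent) was measured after 1 hr compound exposure at 37 C, 5% CO2. Cells were HepG2, plated overnight at 37 C in MEM plus 10% FBS.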

[9] = target: Glucocorticoid receptor (Homo sapiens) (UniProt P04150); assay: qHTS assay to identify small molecule agonists of the glucocorticoid receptor (GR) signaling pathway (AID 720691; active means well fitted activation curve with a large enough effect in the signal ratio in the repeat runs, not every such curve was filed as active; the % refers to the signal ratio); conditions: GR-bla HeLa, beta-lactamase reporter ratio, 18 h; activation: at 62.4 µM (top of the series)
Chain of Glucocorticoid receptor (Homo sapiens) (P04150 whole entry, looked up): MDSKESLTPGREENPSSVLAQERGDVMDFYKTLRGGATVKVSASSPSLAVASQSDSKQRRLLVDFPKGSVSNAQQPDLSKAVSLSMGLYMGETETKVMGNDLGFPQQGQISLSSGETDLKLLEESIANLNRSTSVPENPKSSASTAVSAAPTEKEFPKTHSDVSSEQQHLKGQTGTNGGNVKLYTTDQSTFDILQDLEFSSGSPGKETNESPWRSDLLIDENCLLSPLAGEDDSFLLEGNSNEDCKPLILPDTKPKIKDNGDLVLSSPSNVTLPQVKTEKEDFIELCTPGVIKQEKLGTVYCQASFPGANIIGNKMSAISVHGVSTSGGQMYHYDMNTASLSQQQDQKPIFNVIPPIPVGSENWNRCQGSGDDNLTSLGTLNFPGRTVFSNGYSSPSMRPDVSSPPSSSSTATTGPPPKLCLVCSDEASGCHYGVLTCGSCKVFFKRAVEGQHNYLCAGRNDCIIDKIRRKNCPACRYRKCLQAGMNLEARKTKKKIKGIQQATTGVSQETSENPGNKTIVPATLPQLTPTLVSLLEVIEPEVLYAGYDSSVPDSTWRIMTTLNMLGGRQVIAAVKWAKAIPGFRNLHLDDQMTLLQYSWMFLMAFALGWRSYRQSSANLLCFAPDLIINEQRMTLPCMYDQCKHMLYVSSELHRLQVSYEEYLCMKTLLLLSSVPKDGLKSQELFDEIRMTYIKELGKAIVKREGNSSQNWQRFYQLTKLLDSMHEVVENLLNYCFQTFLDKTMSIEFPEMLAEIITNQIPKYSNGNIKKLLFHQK
Procedure, shortened: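 Agonist mode in a HeLa line carrying a GRE-controlled beta-lactamase reporter. Compounds act for 18 h at 37 C before a 2 h room-temperature FRET substrate step and fluorescence reading.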

[10] = target: Glucocorticoid receptor (Homo sapiens) (UniProt P04150); assay: qHTS assay to identify small molecule antagonists of the glucocorticoid receptor (GR) signaling pathway (AID 720692; active means well fitted inhibition curve with a large enough effect in the signal ratio in the repeat runs, not every such curve was filed as active; the % refers to the signal ratio)
Procedure, shortened: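 Cells plated, rested 4 h at 37 C/5% CO2; compounds in DMSO pin-transferred; dexamethasone added to 5 nM final; 18 h at 37 C; B/G FRET substrate added, 2 h room temperature; fluorescence measured.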
On the % scale 0 is the no-effect control and ±100 the full control effect.

NC(=O)NS(=O)(=O)c1ccc(N)cc1
inactive: outcome [1] | Potency [2] | outcome [3] | Potency [4] | Potency [5] | Potency [6] | Potency [7] | Potency [8] | Potency [9]

C[C@@H]1C[C@H]2[C@@H]3CCC4=CC(=O)C=C[C@]4(C)[C@@]3(Cl)[C@@H](O)C[C@]2(C)[C@@]1(OC(=O)c1ccco1)C(=O)CCl
inactive: fluorescence, % of fluorescein [1] -0.0241% [at 18.6 µM] | fluorescence, % of fluorescent control [2] 0.0036% [at 18.6 µM] | activity change [3] -0.0517% [at 18.6 µM] | fluorescence, % of fluorescent control [4] 0.0049% [at 18.6 µM] | fluorescence, % of Rose Bengal [5] -0.333% [at 18.6 µM] | fluorescence, % of fluorescent control [6] -0.0123% [at 18.6 µM] | fluorescence, % of fluorescein control [7] -0.0158% [at 18.6 µM] | fluorescence, % of fluorescent control [8] -0.0042% [at 18.6 µM]

CCCCCCC[N+](CC)(CC)CCCCc1ccc(Cl)cc1
inactive: fluorescence, % of fluorescein [1] 0.0325% [at 18.6 µM] | fluorescence, % of fluorescent control [2] -0.0966% [at 18.6 µM] | activity change [3] -0.0177% [at 18.6 µM] | fluorescence, % of fluorescent control [4] -0.544% [at 18.6 µM] | fluorescence, % of Rose Bengal [5] -0.101% [at 18.6 µM] | fluorescence, % of fluorescent control [6] -0.0851% [at 18.6 µM] | fluorescence, % of fluorescein control [7] 0.172% [at 18.6 µM] | fluorescence, % of fluorescent control [8] -0.0972% [at 18.6 µM] | Potency [9]

Clc1ccc2n[nH]nc2c1
inactive: outcome [1] | Potency [2] | outcome [3] | Potency [4] | Potency [5] | Potency [6] | Potency [7] | Potency [8] | Potency [9]

ON=C1CCCC1
inactive: outcome [1] | Potency [2] | outcome [3] | Potency [4] | Potency [5] | Potency [6] | Potency [7] | Potency [8] | Potency [9]

NNC(=O)c1cccc(C(=O)NN)c1
inactive: outcome [1] | Potency [2] | outcome [3] | Potency [4] | Potency [5] | Potency [6] | Potency [7] | Potency [8] | Potency [9]

CN(C)c1ccc(SC#N)cc1
inactive: outcome [1] | Potency [2] | outcome [3] | Potency [4] | Potency [5] | Potency [6] | Potency [7] | Potency [8] | Potency [9]

N=C1C=CC(=C(c2ccc(N)cc2)c2ccc(N)cc2)C=C1
inactive: outcome [1] | Potency [2] | outcome [3] | Potency [4] | Potency [5] | Potency [6] | Potency [7] | Potency [8]

CSc1ccc(C(=O)c2[nH]c(=O)[nH]c2C)cc1
inactive: outcome [1] | Potency [2] | outcome [3] | Potency [4] | Potency [5] | Potency [6] | Potency [7] | Potency [8]

CSc1ccc2c(c1)C(N1CCN(C)CC1)Cc1ccccc1S2 (configuration not stated)
inactive: outcome [1] | Potency [2] | outcome [3] | Potency [4] | Potency [5] | Potency [6] | Potency [7] | Potency [8]

CO[Si](CCCNc1ccccc1)(OC)OC
inactive: outcome [1] | Potency [2] | outcome [3] | Potency [4] | Potency [5] | Potency [6] | Potency [7] | Potency [8] | Potency [9] | Potency [10]

CCCCN(CCCC)C(=O)N(CCCC)CCCC
inactive: outcome [1] | Potency [2] | outcome [3] | Potency [4] | Potency [5] | Potency [6] | Potency [7] | Potency [8] | Potency [9]

N#CSc1ccc(N)c([N+](=O)[O-])c1
inactive: outcome [1] | Potency [2] | outcome [3] | Potency [4] | Potency [5] | Potency [6] | Potency [7] | Potency [8] | Potency [9]

C[n+]1cc2c3c(ccc2c2ccc4cc5c(cc4c21)OCO5)OCO3
inactive: outcome [1] | Potency [2] | outcome [3] | Potency [4] | Potency [5] | Potency [6] | Potency [7] | Potency [8]
